# Assay outcomes as filed in PubChem BioAssay.
# Pol eta inh-1 = inhibitors of human DNA polymerase eta; Potency, µM (highest dose often 114 µM), for the others: at the highest dose activity change, negative = inhibition, usual class: inhibitors; recombinant Pol eta, fluorescent DNA replication assay; AID 588591; 390,000 tested, 1.2% active; also: potency is read from the fitted curve at half-maximal effect; % is scaled to controls: 0 for no effect and ±100 for the full control effect
#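 Fluorescent replication assay: 50 nM final substrate added after a 15 min room-temperature compound preincubation with 10 nM enzyme. Signal taken at 0 min and again at 10 min.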
# POLI inh = blocks human DNA polymerase iota activity. Pol iota fluorescent replication assay, 10 min. 390,000 tested, 1% active. Potency, µM (doses to about 115 µM), for the others: at the highest dose activity, negative = inhibition, most hits filed as inhibitors. Q9UNA4; also: potency is read from the fitted curve at half-maximal effect
#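 Pol iota at 10 nM preincubated 15 min with compounds at room temperature; reaction started with fluorescent substrate, 50 nM final. Fluorescence read kinetically at 0 and 10 min; buffer-only wells as negative control.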
# Pol kappa inh-1 = DNA polymerase kappa (human) inhibition. 400,000 tested, 0.53% active. Potency, µM (series often up to 107 µM), for inactives: top-dose activity, negative = inhibition, usual class: inhibitors. purified Pol kappa, fluorescent DNA synthesis assay, 10 min. Q9UBT6; also: potency is read from the fitted curve at half-maximal effect; % is scaled to controls: 0 for no effect and ±100 for the full control effect
#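 10 nM Pol kappa preincubated 15 min at room temperature with compounds, then reaction started with substrate at 50 nM final. Fluorescence read kinetically at 0 and 10 min; buffer-only wells served as negative control.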
# WRN inhibitor = WRN helicase (human) inhibition; 360,000 tested, 0.46% active; Q14191; Potency, µM (doses to about 114 µM), for the others: top-dose activity change, negative = inhibition, actives largely listed as inhibitors; WRN helicase unwinding, fluorescent forked duplex, kinetic; AID 651768; also: potency is read from the fitted curve at half-maximal effect; % is scaled to controls: 0 for no effect and ±100 for the full control effect; nearly all actives have a fitted effect of over 55% in size
#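 WRN at 20 nM final preincubated with compound 15 min at room temperature; reaction started with 100 nM fluorophore/quencher forked duplex oligonucleotide and 2 mM ATP final. Unwinding followed kinetically by red fluorescence (ex 525, em 598 nm).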
# PI5P4K alpha inh = inhibitors of human PI5P4K alpha | PI5P4Kalpha enzyme, ADP-Glo luminescence, 60 min; hits give low values | 330,000 tested, 1.2% active | AID 652105 | max response, %; active = max response of -50% or lower; inconclusive = between -30% and -50%; inactive = -30% or higher; also: value at the top dose of about 77 µM; % is scaled to controls: 0 for no effect and ±100 for the full control effect
#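 ADP-Glo luminescence end-point after a 60 min room-temperature kinase reaction. PI5P4Kalpha and substrate in HEPES pH 7.4 buffer with EGTA, 0.1% CHAPS and 5% DMSO; ATP at 5 microM final.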
# Pol beta inh-1 = inhibitors of human DNA polymerase beta; P06746; Pol beta primer extension/strand displacement, fluorescence kinetic; Potency, µM (series often up to 114 µM), inactives show top-dose activity change, negative = inhibition, most hits filed as inhibitors; 340,000 tested, 1.3% active; AID 485314; also: potency is read from the fitted curve at half-maximal effect; % is scaled to controls: 0 for no effect and ±100 for the full control effect
#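 Enzyme-only controls used 10 nM Pol beta; buffer lacking enzyme served as negative control. Compound preincubated 15 min, then 50 nM substrate added; 0 and 10 min reads at room temperature.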
# Pol beta inh-2 = Validate hits inhibiting human DNA polymerase beta | Pol beta primer extension/strand displacement, fluorescence kinetic | Potency, µM, actives largely listed as inhibitors | AID 540280 | 250 tested, 87% active | shares compounds with Pol beta inh-1; calls by dose curve; also: potency is read from the fitted curve at half-maximal effect
# Klenow counter = inhibits Klenow fragment polymerase in counter-screen | shares compounds with Pol beta inh-1 | Klenow exo- polymerase counter-screen, fluorescent DNA substrate | activity change, negative = inhibition, % at 57.1 µM | 250 tested, under 10 active | AID 540300
# HIV RT counter = HIV-1 RT inhibition, pol beta selectivity check. 250 tested, under 10 active. shares compounds with Pol beta inh-1. AID 540301. activity % (negative = inhibition, positive = activation), % at 57.1 µM. HIV-1 RT polymerase activity, counter-screen
# POLB inh gel = validation of human DNA polymerase beta inhibitors. 110 tested, 91% active. AID 540325. shares compounds with Pol beta inh-1. radiolabeled primer extension gel assay, phosphorimager. inhibition, % at 10 µM;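 active = inhibition at 10 µM of 30% or more; inconclusive = no clear call, values can overlap the other calls; inactive = inhibition at 10 µM under 30%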
# TbPGK inh = TbPGK inhibition, hit validation | 500 tested, 79% active | shares compounds with Pol kappa inh-1 | Potency, µM (titrated, usually from 57.5 µM), for inactives: at the top dose activity change, negative = inhibition, actives largely listed as inhibitors | TbPGK coupled GAPDH assay, Kinase-Glo luminescence; also: potency is read from the fitted curve at half-maximal effect; % is scaled to controls: 0 for no effect and ±100 for the full control effect; nearly all actives have a fitted effect of over 65% in size
# Pol iota confirm = Confirm cherry-picked inhibitors of human polymerase iota. AID 720496. Pol iota primer extension, TAMRA/BHQ fluorescence. shares compounds with Pol kappa inh-1. 1,500 tested, 77% active. Potency, µM, actives largely listed as inhibitors; also: potency is read from the fitted curve at half-maximal effect
# Pol kappa inh-2 = Pol kappa (human) inhibition, cherry-pick confirmation; shares compounds with Pol eta inh-1; purified Pol-kappa, fluorescent strand-displacement substrate; Potency, µM, hits mostly inhibitors; 920 tested, 76% active; also: potency is read from the fitted curve at half-maximal effect
# Pol eta inh-2 = Pol eta (human) inhibition, cherry-pick confirmation; shares compounds with Pol eta inh-1; Pol eta primer extension, TAMRA/BHQ fluorescence, 10 min; Potency, µM, actives largely listed as inhibitors; 2,600 tested, 64% active; also: potency is read from the fitted curve at half-maximal effect
# ADP-Glo interf = ADP-Glo luciferase interference, PI5P4K counter-screen; shares compounds with PI5P4K alpha inh; ADP-Glo detection counter-screen, luciferase luminescence, no enzyme; Potency, µM (titrated, usually from 76.9 µM), for the others: at the highest dose activity change, negative = inhibition, actives largely listed as inhibitors; 1,100 tested, under 10 active; AID 743285
# An asterisk follows results filed as active; ? = inconclusive; . = no result shown; [ ] = remark or other dose. An excerpt weighted towards active compounds, which were near 2.8% of everything screened. Unless noted, calls follow the shape of the dose curve; as a rule, active = well fitted curve in the direction sought with a large enough effect; inconclusive = small, poorly fitted or top-dose-only effect, or another doubt; inactive = no such curve, though single readings can be large; an effect the other way counts as inactive or inconclusive.
SMILES,Pol eta inh-1,POLI inh,Pol kappa inh-1,WRN inhibitor,PI5P4K alpha inh,Pol beta inh-1,Pol iota confirm,others
O=C(O)C1Nc2c(O)cc(Cl)c([N+](=O)[O-])c2C2C=CCC12 (stereo not drawn),1.26µM*,?,1.78µM*,5.01µM*,-84.5*,0.251µM*,15*,TbPGK inh=1.46µM*;Pol eta inh-2=4.78*
COc1cccc(C(=O)NC(=S)Nc2ccc3c4c(cccc24)CC3)c1,-8.6%,13.3%,-3.7%,-8.9%,0.5,3.0%,.,
O=C(Cc1cccs1)Nc1nnc(SCc2cccc3ccccc23)s1,?,22.4µM*,50.1µM*,-7.7%[11.6 µM],-52.9*,8.91µM*,.,Pol beta inh-2=28.2*;Klenow counter=-17.7;HIV RT counter=24.1;POLB inh gel=71.0*;ADP-Glo interf=-0.6%
N#C/C(C(=O)N1CCCCC1)=C1\Nc2ccccc2S1,-11.3%,8.6%,-27.7%,-13.4%,-14.0,28.1%,.,
Cc1ccsc1C(=O)N/N=C/c1ccc2c(c1)OCO2,-10.1%,-6.7%,-6.6%,-12.0%,-4.8,-12.0%,.,TbPGK inh=18.3µM*
O=C(O)c1cc(O)c2c(c1)[C@H]([C@H]1c3cc(C(=O)O)cc(O)c3C(=O)c3c(O[C@@H]4O[C@H](CO)[C@@H](O)[C@H](O)[C@H]4O)cccc31)c1cccc(OC3O[C@H](CO)[C@@H](O)[C@H](O)[C@H]3O)c1C2=O (stereo partly drawn),-99.1%,-82.6%,0.708µM*,3.98µM*,-78.6*,.,.,TbPGK inh=2.91µM*
O=C(NCc1ccco1)c1c2c(nc3ccccc13)CCC2,3.16µM*,8.91µM*,31.6µM*,44.7µM*,-70.6*,11.2µM*,?,Pol beta inh-2=25.1*;Klenow counter=-5.9;HIV RT counter=9.7;POLB inh gel=99.3*;Pol eta inh-2=84.9*;ADP-Glo interf=0.5%
CCOC(=O)Cc1csc(NC(=O)C(NC(=O)C2CCC(C)CC2)C(C)C)n1 (stereo not drawn),-24.8%,1.0%,-7.5%,-1.4%,2.9,15.1%,.,
O=C1C=C(c2ccc(CO)cc2)C[C@@H](c2ccc3c(c2)OCO3)C1,-4.7%,-18.0%,7.6%,0.4%,-2.1,.,.,
C[S+](C)CC[C@H](N)C(=O)O,.,.,7.0%[19.4 µM],.,.,.,.,
O=C(CCS(=O)(=O)c1ccc(Br)cc1)NCc1ccco1,?,25.9%,-2.0%,-15.7%,-0.3,?,.,TbPGK inh=16.3µM*
O=C(/C=C/c1ccncc1)c1cc(Cl)ccc1O,-10.4%,-16.9%,-8.1%,-0.6%,-22.3,-25.6%,.,
O=C(N/C=C/c1ccco1)Nc1cccc(Cl)c1,?,?,-41.8%,0.2%[11.6 µM],?,-15.1%,.,
CCc1nn2c(=O)cc(COc3ccc(/C=C4\C(=N)N5N=C(C)SC5=NC4=O)cc3)nc2s1,7.08µM*,?,79.4µM*,?,-72.3*,35.5µM*,33.6*,Pol kappa inh-2=18.9*;Pol eta inh-2=47.8*
COc1ccc(O)c(C(c2c(C)[nH][nH]c2=O)c2c(C)[nH][nH]c2=O)c1,-12.9%,-90.1%,-0.8%,-4.4%[11.6 µM],-8.3,?,?,
COc1ccccc1CNc1nc(NCc2ccc(C(C)C)cc2)c2sccc2n1,.,.,.,-15.3%,.,.,.,ADP-Glo interf=-5.3%
N#C/C(=C\c1ccc(OCc2ccc(Cl)cc2)cc1)C(=O)Nc1cccc(C(=O)O)c1,?,?,-8.4%,?,-1.9,31.6µM*,42.3*,Pol eta inh-2=75.7*
N#C/C(=C\c1c[nH]c2ccccc12)C(=O)NC1CC1,-4.4%,-29.4%,-11.4%,-17.2%,4.9,20.9%,.,
O=C(/C=C\c1ccco1)c1ccc(NC(=O)c2ccco2)cc1,?,35.5µM*,?,?,-56.4*,10µM*,67*,Pol beta inh-2=35.5*;Klenow counter=-24.4;HIV RT counter=15.5;POLB inh gel=77.8*;Pol eta inh-2=?
Cc1c(C(=O)NNC(=O)c2ccccc2O)oc2ccc(Br)cc12,?,?,-8.8%,?,?,.,.,
Cc1ccc(CNC(=O)c2ccc(-n3cccc3)cc2)cc1,12.6µM*,14.1µM*,22.4µM*,39.8µM*,-90.3*,6.31µM*,18.9*,Pol beta inh-2=8.91*;Klenow counter=-26.5;HIV RT counter=20.9;Pol kappa inh-2=18.9*;Pol eta inh-2=30.1*;ADP-Glo interf=3.8%
Cc1ccc(NCc2ccc(O)c3ncccc23)cc1,-15.7%,69.1%,0.9%,-27.3%,?,3.3%,.,
CCCN(C(=O)c1cc2c(s1)CCC2)c1c(N)n(Cc2ccccc2)c(=O)[nH]c1=O,25.1µM*,?,?,-34.3%,-66.4*,10µM*,?,Pol beta inh-2=22.4*;Klenow counter=-13.2;HIV RT counter=-8.7;POLB inh gel=90.6*;Pol eta inh-2=75.7*;ADP-Glo interf=1.5%
COc1cccc(CNC(=O)C2CCN(c3nnc(-n4c(C)ccc4C)s3)CC2)c1,.,?,-5.6%,.,.,0.4%,.,
O=C(NNC(=O)c1ccccc1Cl)c1cccs1,-6.7%,-6.4%,8.3%,0.0%,1.0,-1.7%,.,
CCOc1ccc(N)c(SSc2cc(OCC)ccc2N)c1,-6.7%,?,-4.3%,-11.3%[11.6 µM],?,8.6%,.,
Cc1ccc(CNC(=O)c2c(C)oc3nc(C)nc(N4CCOCC4)c23)cc1,-9.1%,0.5%,5.4%,.,.,17.5%,.,
Cc1nn(CC(=O)N2CCC(N3CCCCC3)CC2)c(=O)c2c1sc1ccccc12,1.1%,-3.5%,-11.9%,10.2%,6.4,?,.,
O=C(CSc1ccsc1[N+](=O)[O-])N1CCN(c2ccc(Cl)cc2)CC1,28.2µM*,28.2µM*,?,-9.4%[11.6 µM],-62.5*,14.1µM*,.,Pol beta inh-2=39.8*;Klenow counter=-26.9;HIV RT counter=62.2;Pol eta inh-2=?
CC(/C=N/NC(=O)c1n[nH]c2c1CCC2)=C\c1ccccc1,7.3%,16.2%,-10.9%,-1.0%,4.7,4.7%,.,
